SMILES strings stand for the structures.

For the test, the system named is PRMT1 (protein arginine N-methyltransferase 1). Description: PRMT1 binders on small-molecule microarrays, primary screen, biochemical, small-molecule microarray, 635 nm fluorescence (AID 1088). As to conditions: small-molecule microarray binding, higher = more signal.
For the compound `CCc1oc(CC[C@@H](CO)NC(=O)NCCn2cc(C3(O)CCCCC3)nn2)c(C(=O)OC)c1C(=O)OC`, the composite z-score was 1.32.
The value for `O=C1C2C=CC(C(O)c3c(F)cccc3Cl)N(Nc3ccccc3)C2C(=O)N1c1ccccc1` (stereo not drawn) was 1.56.
The value for `COc1ccc(C(=O)Nc2ccc(CN3C(=O)[C@@]4(O[C@@H](CCO)[C@H]([Si](C)(C)c5ccc(OC)cc5)[C@H]4C)c4ccccc43)cc2)cc1` was 1.54.
In the case of `CC(C)c1ccc(NN2C(C(O)c3cc(C(F)(F)F)cc(C(F)(F)F)c3)C=CC3C(=O)N(c4ccccc4)C(=O)C32)cc1` (stereo not drawn) it was 0.353.
`CC(=O)NCCCC[C@@H]1NC(=O)[C@@H]2C[C@H](C(=O)NCCCCCCNC(=O)CS)[C@H](c3cccc(OCCO)c3)N2C1=O` returned a composite z-score of 1.55.
`O=C1c2ccccc2[C@@]2(Cc3ccccc3N(CCN3CCOCC3)C2=O)[C@H](c2ccc(CO)cc2)N1Cc1ccccc1` displayed a composite z-score of 1.08.
The value for `CCCCCN1CC=CC23O[C@@H]4/C=C\CCCOC(=O)C4[C@H]2C(=O)N(C(CO)C(C)C)[C@@H]3C1=O` (stereo partly drawn) was 0.0207; that for `CN1C(=O)[C@]2(Cc3ccccc3)N=C(c3ccc(OCCCO)cc3)O[C@@H]2c2ccccc21` was 1.55; that for `COc1ccc(CCNC(=O)[C@@H]2c3ccccc3C(=O)N(C3Cc4ccccc4C3)[C@H]2c2ccc(CO)cc2)cc1` was 1.34.
In the case of `COc1cc2c(cc1OC)CN(C(=O)[C@H]1[C@@H]3C(=O)O[C@@H](c4ccccc4)[C@@H](c4ccccc4)N3[C@@H](c3ccc(O)cc3)[C@]13C(=O)Nc1ccc(C#CC4=CCCCC4)cc13)CC2` it was 1.51; in that of `CCCC=C(CCC)[C@@H](NS(=O)(=O)c1cccs1)c1ccc(C(=O)OC)cc1`, 0.946.
The value for `C[C@@]1([C@@H](NC(=O)c2ccccc2)c2ccc(-c3ccccc3)cc2)C[C@H]1C1CCCCC1` was -1.93; that for `C=CCC(OC(C)=O)[C@@H]1[C@@H](N(Cc2ccc(-c3cccc(C(F)(F)F)c3)o2)C(=O)Cc2ccc(F)cc2)c2cc(OCCCO)ccc2N1C(=O)Cc1ccc(OC)cc1` (stereo partly drawn) was -2.39.
For the compound `COC(=O)c1c(CC[C@@H](CO)NC(=O)N[C@@H](C)Cn2cc(C3(O)CCCCC3)nn2)oc(C(C)=O)c1C(=O)OC`, the composite z-score worked out at 1.54.
The value for `C=CCC(OC(C)=O)[C@@H]1[C@@H](N(Cc2ccc(-c3cccc(C(F)(F)F)c3)o2)C(=O)c2ccc(-c3ccccc3)cc2)c2cc(OCCCO)ccc2N1C(=O)c1ccc(-c2ccccc2)cc1` (stereo partly drawn) was -0.432.
In the case of `COCCOC(=O)N1C(=O)[C@@]2(c3cc(C#Cc4ccc(OC)cc4)ccc31)[C@H](C(N)=O)[C@H]1C(=O)O[C@H](c3ccccc3)[C@H](c3ccccc3)N1[C@@H]2c1ccccc1OCCO` it was 1.54.
In the case of `CCN(CC)c1ccc(N2CC=CC34O[C@@H]5/C=C\CCCOC(=O)C5[C@H]3C(=O)N(CCO)[C@@H]4C2=O)cc1` (stereo partly drawn) it was 0.0226; in that of `CC(C)N1C(=O)[C@@]2(Cc3ccccc31)c1ccccc1C(=O)N(C1CCCCC1)[C@H]2c1ccc(CO)cc1`, 1.56.
Turning to `CN(C)C(=O)[C@]1(Cc2ccccc2CN=[N+]=[N-])N=C(c2ccc(OCCCO)cc2)O[C@@H]1c1ccccc1CN=[N+]=[N-]`, the composite z-score was 1.56.
In the case of `O=C1c2ccccc2[C@](Cc2ccccc2I)(C(=O)NC2CC2)[C@H](c2ccc(CO)cc2)N1Cc1ccccc1` it was 0.735.
The value for `COCCOC(=O)N1C(=O)[C@@]2(c3cc(C#CC4(O)CCCCCC4)ccc31)[C@H](c1ccc(O)cc1)N1[C@H](c3ccccc3)[C@H](c3ccccc3)OC(=O)[C@H]1[C@@H]2C(=O)Nc1nc2ccccc2s1` was 1.35; that for `C=CCOC(=O)[C@H]1[C@@H]2C(=O)O[C@@H](c3ccccc3)[C@@H](c3ccccc3)N2[C@@H](c2ccc(OCCOC(=O)[C@@H]3C[C@@H]4C(=O)N5CCC[C@H]5C(=O)N4[C@@H]3c3cccc(OCCO)c3)cc2)[C@]12C(=O)Nc1ccccc12` was 1.53; that for `C#CCN(CC=C(C)C)[C@H](CO)c1ccccc1` was 0.489.
In the case of `C=C[C@H](COC(C)=O)N(C(=O)OC(C)(C)C)S(=O)(=O)c1ccc(Br)cc1` it was 0.616; in that of `COc1ccc(C(O)C2C=CC3C(=O)N(c4ccccc4)C(=O)C3N2Nc2ccccc2F)cc1OCc1ccccc1` (stereo not drawn), 0.946; in that of `CCOC(=O)C1=CCC(c2ccc(C)cc2)N(S(=O)(=O)c2ccc(C)cc2)C1` (stereo not drawn), 0.329.
Consider `COCC(=C=CC[C@H](O)c1ccccc1OCCO)C[C@H](O)c1cc(Cl)cc(Cl)c1O`, for which the composite z-score turned out to be 1.45.
In the case of `COCCOC(=O)N1C(=O)[C@@]2(c3cc(C#CC4=CCCCC4)ccc31)[C@H](C(=O)Nc1nc3ccccc3s1)[C@H]1C(=O)O[C@H](c3ccccc3)[C@H](c3ccccc3)N1[C@@H]2c1ccccc1OCCO` it was 1.55.

The values are drawn from PubChem BioAssay.
